Measured values: PubChem BioAssay AID2284426 (EPA ToxCast)
The source made the active and inactive calls. Rule for the calls: active = hit-call score of the fitted dose curve at least 0.9, where 1 is the maximum; inactive = score below 0.9.

Experiment: CCTE_Deisenroth_DEVTOX-GLR_Ecto_CellCount: Viability Assessment in CCTE's DevTox GLR-Ecto Assay, Deisenroth Lab
Protocol: CCTE_Deisenroth_DEVTOX-GLR_Ecto assay is a cell-based, multiplex-readout assay that uses RUES2-GLR, a human pluripotent cell line, with measurements taken at 48 hours after chemical dosing in a 384-well microplateCCTE_Deisenroth_DEVTOX-GLR_Ecto_CellCount is 1 of 4 assay components calculated from the CCTE_Deisenroth_DEVTOX-GLR_Ecto assay and it measures cell count. Using fluorescent nuclei staining, gain-of-signal activity can be used to understand changes in cell viability with fluorescent microscopy. It is designed to make measurements of nuclei counts as a surrogate for cell number, as detected with optical fluorescence microscopy by Perkin Elmer Harmony nuclei detection algorithm. To generalize the intended target to other relatable targets, this assay component is annotated to the cell cycle intended target family, where the subfamily is cytotoxicity.Data from the assay component CCTE_Deisenroth_DEVTOX-GLR_Ecto_CellCount was analyzed as 1 assay endpoint. The endpoint the percent change in the cell count relative to the 0.2% DMSO control in the CCTE_Deisenroth_DEVTOX-GLR_Ecto assay. Furthermore, this assay endpoint can be referred to as a […] readout, because this assay has produced multiple assay endpoints where this one serves as a measure of cytotoxicity.
All assay protocols are aligned to the DevTox GLR-Endo assay workflow. Cells are seeded into 384-well microplates for 24 hours prior to initiating differentiation in defined media for a total duration of 48 hours. A total of two chemical exposures are administered in 24-hour intervals during the 48-hour differentiation period. At the assay termination point, cells are fixed and stained with a fluorescent dye demarcating the nucleus. High-content imaging is used to acquire brightfield and fluorescent channel images across 5 fields per well. Cell identification and mean biomarker fluorescence intensities are calculated with image analysis software to determine the total cell counts for viability assessment and the biomarker expression frequency for each lineage-dependent assay. A typical experimental design tests a 10-point concentration series (1 nM - 200 uM) for 28 compounds in single technical replicate. Assay plate controls include non-differentiated pluripotent cells (baseline control), lineage-specific differentiated cells (differentiation control), and DMSO solvent exposed differentiated cells (solvent control). Experiments typically comprise a minimum of four experimental replicates (n=4).

SMILES | outcome | AC50
Nc1cccc2c1C(=O)N(C1CCC(=O)NC1=O)C2=O (stereo unspecified) | inactive | 
CC(=O)Nc1ccc(O)cc1 | inactive | 
CC1=C(/C=C/C(C)=C/C=C/C(C)=C\C(=O)O)C(C)(C)CCC1 |  | 460 nM (active)
CCN(CC)CCNC(=O)c1c(C)[nH]c(/C=C2\C(=O)Nc3ccc(F)cc32)c1C |  | 1250 nM (active)
CS(=O)(=O)OCCCCOS(C)(=O)=O |  | 20400 nM (active)
CCCC(CCC)C(=O)O | inactive | 
CN(Cc1cnc2nc(N)nc(N)c2n1)c1ccc(C(=O)N[C@@H](CCC(=O)O)C(=O)O)cc1 | inactive | 
CC/C(=C(/CC)c1ccc(O)cc1)c1ccc(O)cc1 | inactive | 
O=C1CCC(N2C(=O)c3ccccc3C2=O)C(=O)N1 (stereo unspecified) | inactive | 
O=C1NS(=O)(=O)c2ccccc21 | inactive | 
CC(C)(c1ccc(O)cc1)c1ccc(O)cc1 | inactive | 
O=c1[nH]cc(F)c(=O)[nH]1 |  | 3870 nM (active)
Nc1nc2ncc(CNc3ccc(C(=O)N[C@@H](CCC(=O)O)C(=O)O)cc3)nc2c(=O)[nH]1 | inactive | 
CC1(C)S[C@@H]2[C@H](NC(=O)Cc3ccccc3)C(=O)N2[C@H]1C(=O)O | inactive | 
CC1=C(/C=C/C(C)=C/C=C/C(C)=C/C(=O)O)C(C)(C)CCC1 |  | 24.2 nM (active)
O=C1NC(=O)C(c2ccccc2)(c2ccccc2)N1 | inactive | 
